From PubChem BioAssay AID2289 (National Center for Advancing Translational Sciences (NCATS), 2010)
The campaign covered roughly 340,000 compounds. About 3,300 (0.97%) were called active. Another 9% or so got no clear call; they are omitted. Calls come from the whole dose curve; as a rule, active = well fitted inhibition curve with a large enough effect; inconclusive = small, poorly fitted or top-dose-only effect, or effect the other way; inactive = flat fitted curve, though single readings scatter. The list shows a part of the results.

Test: qHTS Assay for Modulators of miRNAs and/or Inhibitors of miR-21; note: nearly all actives have a fitted effect of over 55% in size
Settings: HeLa miR-21-FLuc reporter, luciferase luminescence, 48 h; actives lower the signal
Summary of the method: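 HeLa miR-21-FLuc reporter line, endogenous miR-21; 2000 cells/well in DMEM/10% FBS; compound titration up to ~40uM final, 48 h, 37 degree Celsius; luciferase detection reagent, 15 min lysis, CCD luminescence.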
Potency is the fitted concentration of half-maximal effect.

Potency, active:
COc1cccc(/C(N)=N/OC(=O)Cc2ccccc2[N+](=O)[O-])c1 9.27 µM
CC(C)N1CCC(=NNC(=O)c2cccs2)CC1 6.56 µM
Clc1ccc(-c2csc(N3CCOCC3)n2)cc1 3.29 µM
COc1ccc(OC)c(N/C(C)=C/C(=O)c2ccccc2)c1 7.36 µM
COc1ccccc1NC(=O)c1ccc2[nH]c(C)c(C)c2c1 5.21 µM
Cc1ccc2oc(C(=O)N(C)Cc3ccon3)c(C)c2c1 4.14 µM
CCC(=O)N1CCc2nc(-c3ccccc3)sc2C1 14.7 µM
Cc1ccc(C2=N/C(=C\N3CCCCC3)C(=O)O2)cc1 1.65 µM
O=C(NC(=S)Nc1ccc2ncccc2c1)c1ccccc1 6.56 µM
COc1ccccc1-c1cnn2c(NC3CCCC3)cc(C)nc12 5.85 µM
Cc1c(-c2nsc(NC(=O)c3cccs3)n2)nnn1-c1ccc(Cl)cc1 2.07 µM
CCOC(=O)c1cn[nH]c1NC(=S)Nc1ccc(Cl)cc1 0.656 µM
Cn1c(=O)n(CCOc2ccccc2Cl)c2ccccc21 7.36 µM
Cc1cc(/C=C(\C#N)C(=O)Nc2ccccc2)c(C)n1-c1cccnc1 1.65 µM
COC(=O)c1ccc(COc2ccccc2/C=C(\C#N)C(=O)Nc2ccc(C)cc2)cc1 7.36 µM
CCCOc1ccccc1/C=C(\C#N)C(=O)Nc1cccnc1 8.26 µM
COc1ccc(N=Nc2c(C)n[nH]c2C)cc1 10.4 µM
COc1ccc(N=Nc2c(C)[nH][nH]c2=O)cc1 10.4 µM
CCOC(=O)c1ccc2[nH]c3c(c2c1)CCCC3NC=O (configuration not stated) 16.5 µM
O=C(Cc1ccccc1F)Nc1ccc(SC(F)F)cc1 2.07 µM
O=C(Cc1ccccc1F)Nc1ccc2c(c1)CCC2 3.29 µM
O=C(Cc1ccc2c(c1)CCCC2)Nc1ccc2ccccc2c1 13.1 µM
COc1ccc2c(c1OC)C(=O)OC2Nc1nc(-c2cc3cc(Br)ccc3oc2=O)cs1 (configuration not stated) 5.85 µM
Cc1cc(C(=O)CSc2ncccn2)c(C)n1-c1cccc(F)c1 0.736 µM
COc1cc(O)c2c(=O)c3c(OC)c(O)ccc3oc2c1 13.1 µM
COc1ccc(C(=O)Cn2c(=N)n(C)c3ccccc32)cc1 0.736 µM
CCn1c(=N)n(CC(=O)c2ccc(Cl)c(Cl)c2)c2ccccc21 6.56 µM
CCOc1cc(C2NN=C(c3ccc(C)cc3)S2)ccc1O (configuration not stated) 4.65 µM
COc1ccc(C2NN=C(c3ccc(C)cc3)S2)cc1 (configuration not stated) 1.17 µM
Cc1ccc(N/N=C(\C#N)C(=N)N2CCCCC2)cc1 0.521 µM
N#C/C(=N\Nc1ccc(Br)cc1)C(=N)N1CCOCC1 7.36 µM
N#C/C(=N\Nc1ccc(Cl)cc1)C(=N)N1CCCCCC1 0.585 µM
CCN(CC)C(=N)/C(C#N)=N/Nc1ccc(C)cc1 3.29 µM
N#C/C(=N\Nc1ccccc1F)C(=N)N1CCCCC1 1.65 µM
COc1ccc(N/N=C(\C#N)C(=N)N2CCCCC2)cc1 4.65 µM
N#C/C(=N\Nc1ccccc1)C(=N)N1CCCCCC1 2.07 µM
Cc1ccc(N/N=C(\C#N)C(=N)N2CCOCC2)cc1 10.4 µM
CCN=c1scc(-c2ccco2)n1/N=C/c1ccc(O)cc1 4.14 µM
c1ccc(OCc2nc(-c3cccs3)no2)cc1 13.1 µM
O=[N+]([O-])c1ccccc1OCc1nc(-c2cccs2)no1 2.61 µM
Fc1ccc(OCc2nc(-c3cccs3)no2)cc1 6.56 µM
COc1cc(OC)cc(-c2nc3cc(C)ccc3o2)c1 1.65 µM
COc1ccc(-c2nc3cc([N+](=O)[O-])ccc3o2)cc1 0.293 µM
Cc1ccc2oc(-c3ccccc3)nc2c1 6.56 µM
O=c1c2cn[nH]c2[nH]c(=S)n1-c1ccccc1F 0.927 µM
c1ccc(-c2cc3nccc(-c4ccccn4)n3n2)cc1 3.69 µM
Nc1c(-c2cccs2)cnc2c(-c3ccc(F)cc3)cnn12 0.329 µM
COc1ccc(-c2cnc3c(-c4ccc(F)cc4)cnn3c2N)cc1 0.521 µM
Nc1c(-c2ccc(Cl)cc2)cnc2c(-c3ccccc3)cnn12 0.414 µM
Nc1c(-c2ccc(Cl)cc2)nnn1-c1ccccc1 2.33 µM
Nc1c(-c2ccccc2)cnc2cc(-c3ccccc3)nn12 0.414 µM
Nc1c(-c2ccc(Cl)cc2)cnc2c(-c3ccc(F)cc3)cnn12 0.585 µM
Nc1c(-c2ccccc2)cnc2c(-c3ccccc3)cnn12 0.0927 µM
Nc1c(-c2ccc(Cl)cc2)cnn1-c1ccccc1 1.65 µM
Nc1c(-c2cccc(Cl)c2)cnc2c(-c3ccccc3)cnn12 1.65 µM
O=C(Nc1ccccc1F)c1ccc(OCc2ccccc2)cc1 5.21 µM
CC(=O)Nc1cccc(NC(=O)c2ccc(COc3ccccc3)cc2)c1 1.47 µM
CCOC(=O)C(=O)N(Nc1ccc(C)cc1)c1ccc(C)cc1 9.27 µM
O=C(O)c1ccc(N=NNc2cccc([N+](=O)[O-])c2)cc1 5.85 µM
CC(=O)/C(N=Nc1ccc2c(c1)OCO2)=C(\C)O 6.56 µM
CCOC(=O)/C(N=Nc1ccc2c(c1)OCO2)=C(\C)O 4.65 µM
C/C(=N\NC(=O)COc1ccccc1)c1cccs1 14.7 µM
C/C(=N\NC(=O)COc1ccccc1[N+](=O)[O-])c1cccs1 5.21 µM
Cc1ccn(-c2cccc(-n3ccc(C)n3)n2)n1 2.61 µM
O=C(NCC1CCCO1)C(=O)c1c[nH]c2ccccc12 (configuration not stated) 18.5 µM
O=C(NC1CCCCC1)C(=O)c1c[nH]c2ccccc12 4.14 µM
O=C(Nc1ccccc1)c1cc2n(n1)C(C(F)(F)F)CC(C1CC1)N2 (configuration not stated) 6.56 µM
COc1cccc(Nc2ncnc3sc(C)cc23)c1 6.56 µM
COc1ccc(Nc2cc(Nc3cccc(OC)c3)ncn2)cc1 14.7 µM
COc1ccc(Nc2ncnc3sc(C)cc23)cc1 11.7 µM
COc1cccc(Nc2ncnc3ccccc23)c1 2.33 µM
COc1cccc(Nc2ncnc3sccc23)c1 7.36 µM
CSc1ccccc1-c1nc(-c2ccncc2)no1 1.85 µM
Cc1ccc(-c2nc(-c3ccncc3)no2)cc1C 0.585 µM
COc1ccc(-c2nc(-c3ccc(Br)cc3)no2)c(OC)c1 0.585 µM
COc1ccc(-c2nc(-c3ccncc3)no2)cc1 0.464 µM
CC(=O)c1sc(-c2ccc(F)cc2F)nc1C 14.7 µM
CN(C)c1ccc(-n2cccc2/C=N/n2cnnc2)cc1 8.26 µM
CCn1c(SCc2nc3ccccc3s2)nnc1-c1ccccc1 16.5 µM
CC(=O)N1N=C(c2ccc(C)cc2)CC1c1ccco1 (configuration not stated) 16.5 µM
O=C(CSc1ccc(F)cc1)Nc1ccc(C2SCCS2)cc1 11.7 µM
CCCNC(=O)c1cc(-c2ccc(OC)cc2)on1 0.927 µM
CC(C)c1ccc(NC(=S)NN2CCOCC2)cc1 16.5 µM
Cc1ccc(NC(=O)Nc2ccc3c(c2)nc(C)n3C)cc1C 1.17 µM
CCCCOC(=O)Nc1ccc(C(C)C)cc1 11.7 µM
Clc1ccccc1-c1nnc(-c2ccccc2Cl)o1 3.69 µM
Cc1cc(C=C2C(=O)c3ccccc3C2=O)c(C)n1C 18.5 µM
NS(=O)(=O)c1ccccc1NC(=O)c1c(O)c2ccccc2[nH]c1=O 0.736 µM
c1ccc(C2=NN(c3ccccc3)CC2)cc1 5.21 µM
N/C(=N\OC(=O)c1ccco1)c1cccc(Br)c1 3.69 µM
O=C(Nc1ccc(-c2nc3ncccc3o2)cc1)c1ccco1 1.85 µM
COC(=O)c1ccc(NN=Nc2ccc(C)cc2)cc1 2.07 µM
CCN(CC)C(=O)c1cc2sc3ccccc3c2s1 3.29 µM
Cc1ccc(C(=O)COC(=O)c2cccs2)cc1 3.29 µM
Cc1ccc(O)c(-c2cc(-c3cccc(Br)c3)n[nH]2)c1 6.56 µM
CC1(C(=O)Nc2nc3ccccc3s2)CC1(Br)Br (configuration not stated) 8.26 µM
CCN(Cc1ccccc1)c1ccc(N=Nc2nn(C)c(C)c2[N+](=O)[O-])cc1 18.5 µM
CCOC(=O)/C(C#N)=C/Nc1ccccc1OC 5.21 µM
COc1ccc(C2=NN(C(C#N)c3ccc(OC)cc3)C(c3ccccc3)C2)cc1 (configuration not stated) 2.33 µM
CCN(CC)c1ccc(-c2nc3cnccc3n2C)cc1 3.69 µM
Cc1ccsc1C(=O)NNC(=O)C1CCCCC1C(=O)O (configuration not stated) 1.85 µM
Cc1cc2nc(N)sc2cc1[N+](=O)[O-] 14.7 µM
CCCC(=O)Nc1ccc(NC(=O)C23CC4CC(CC(C4)C2)C3)cn1 18.5 µM
Cc1cccc(C(=O)Nc2sc3c(c2C#N)CCCCC3)c1 0.261 µM
O=c1/c(=C\c2ccc(F)cc2)sc2n1CCCN=2 1.85 µM
O=C(Nc1ccsc1C(=O)O)c1cccc(C(F)(F)F)c1 7.36 µM
Cc1ccc(/C=C2\SC(N3CCCC3)=NC2=O)cc1 16.5 µM
